In the supplement of paper PMC10732440:
± gives the standard deviation of the averaged measurements.

Each compound was assayed on Caenorhabditis elegans N2 infected with Nematocida parisii ERTm1 (assay: progeny production relative to DMSO uninfected control; higher = more progeny despite microsporidia infection (inhibition of infection with low host toxicity)). Conditions: infection time 6 days; 40 µM.
Method in brief: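 In 96-well plates holding K-medium, E. coli OP50 and 15,000 N. parisii spores/μL, 100 wild-type C. elegans L1 larvae per well were exposed to compound at 100 μM or 40 μM in 1% DMSO for 6 days with shaking at 21°C. Worms were then stained with Rose Bengal, scanned and counted with WorMachine, with three runs per compound and dose. Each value is progeny production as a percentage of the spore-free vehicle condition, averaged over replicates.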
With `Oc1ccc(NCc2ccccc2OCc2ccccc2)cc1` the progeny production was 5.72 ± 3.1%. With `Cc1cc(CCCOc2c(C)cc(-c3noc(C(F)(F)F)n3)cc2C)on1` the progeny production was 1.93 ± 0.29%. Work on `O=S(=O)(Nc1cccc2cccnc12)c1ccccc1` yielded a progeny production of 5.03 ± 2.5%. For `O=C(CC1Sc2ncnn2C1=O)Nc1ccc(Br)cc1` (centres undefined), the progeny production was 6.82 ± 1.8%. For `CN(C)c1[nH]c(=O)ncc1F`, the progeny production was 3.57 ± 3.5%. For `Oc1c(C(Nc2nc3ccccc3s2)c2ccc(OC(F)F)cc2)ccc2cccnc12` (centres undefined), the progeny production was 3.08 ± 0.27%. `CCNC(=O)Nc1cn2c(-c3ncc(CC)cn3)cc(-c3cccnc3)cc2n1` was tested, and the progeny production was 3.09 ± 1.5%. `O=C(NCCN1CCCCC1)c1cccc(C(F)(F)F)c1` showed a progeny production of 5.09 ± 1.5%. In the case of `Cc1cccc(CC(=O)N[C@H]2CCOC2=O)c1`, the progeny production is reported as 3.04 ± 0.7%. Work on `CCCCCCC1c2ccc(O)cc2Oc2cc(O)ccc21` yielded a progeny production of 4.98 ± 1.8%. Compound `CC(C)(C)c1cc(CCC(=O)N2CCC2)cc(C(C)(C)C)c1O` has a progeny production of 5.76 ± 2.7%. `O=C(O)c1ccccc1Sc1ncnc2sc3c(c12)CCC3` showed a progeny production of 3.94 ± 1.7%. For `C=C(C)n1c(=O)n(Cc2ccccc2C)c2ccccc21`, the progeny production was 6.26 ± 0.83%. For `CC(C)c1ccc(COc2cccc(-c3cc([S+](C)[O-])c(C#N)c(=O)[nH]3)c2)cc1` (centres undefined), the progeny production was 2.96 ± 1.6%. Compound `CCCc1ccc(-c2cc3cn([C@H]4C[C@H](O)[C@@H](CO)O4)c(=O)nc3o2)cc1` has a progeny production of 3.62 ± 2.5%. For `COc1ccc(C)cc1NC(=O)c1ccc(S(=O)(=O)N2CCCCC2)cc1`, the progeny production was 7.49 ± 1.3%. For `O=C(Nc1ccc(F)cc1)c1nn(-c2ccccc2)c(=O)cc1Cl`, the progeny production was 5.87 ± 3.4%. `O=c1cc(NCCCN[C@@H]2CCOc3c(Br)cc(Br)cc32)[nH]c2ccsc12` was tested, and the progeny production was 5.52 ± 2.9%. Compound `NC(=O)c1[nH]c2ccc(S(N)(=O)=O)cc2c1-c1ccccc1` has a progeny production of 4.85 ± 2.6%. With `CCCCN1C[C@H](O)[C@@H](O)[C@H](O)[C@H]1CO` the progeny production was 4.97 ± 3.5%. Work on `NC(=O)C(c1ccccc1)(c1ccccc1)[C@H]1CCCN(CCc2ccc3c(c2)CCO3)C1` yielded a progeny production of 7.34 ± 0.47%. Work on `COc1cc(NC(=O)CN2C(=O)NC(c3ccccc3)(c3ccccc3)C2=O)cc(OC)c1` yielded a progeny production of 3.5 ± 1%. With `O=C(NCc1ccc(F)cc1)c1c(O)c2ncccc2[nH]c1=O` the progeny production was 5.38 ± 2.2%. Compound `CC(=N)N1CC[C@H](SC2=C(C(=O)O)N3C(=O)[C@@H]([C@@H](C)O)[C@H]3C2)C1` has a progeny production of 4.18 ± 0.82%. `CN1CCN(Cc2ccc(-c3cnc4[nH]cc(-c5ccc6[nH]ccc6c5)c4c3)cc2)CC1` was tested, and the progeny production was 9.2 ± 4.8%. In the case of `CC(C)n1cnc2c(NCc3ccccc3)nc(NCc3ccccc3)nc21`, the progeny production is reported as 7.59 ± 5.2%. Compound `N=C(N)c1ccc(COc2ccc(Cl)cc2)cc1` has a progeny production of 3.13 ± 0.66%. In the case of `N[C@@H]1CN(c2c(F)cc3c(=O)c(C(=O)O)cn([C@@H]4C[C@@H]4F)c3c2Cl)CC12CC2`, the progeny production is reported as 9.37 ± 3.9%. `CO[C@@]1(NC(=O)Cc2cccs2)C(=O)N2C(C(=O)O)=C(COC(N)=O)CS[C@@H]21` showed a progeny production of 8.96 ± 2.4%. `Cc1cccc(C)c1C(=O)Nc1nc(-c2ccccn2)cc2ccccc12` was tested, and the progeny production was 4.99 ± 2.4%. `C[C@H]1COc2c(N3CCN(C)CC3)c(F)cc3c(=O)c(C(=O)O)cn1c23` showed a progeny production of 5.38 ± 2.2%. Compound `C[C@@H]1O[C@@H]1P(=O)(O)O` has a progeny production of 4.36 ± 0.35%. `[N-]=[N+]=N[C@H]1C[C@H](n2ccc(=O)[nH]c2=O)O[C@@H]1CO` was tested, and the progeny production was 4.8 ± 1.5%. Compound `O=C(Nc1[nH]c(=O)ncc1F)c1ccccc1` has a progeny production of 4.09 ± 0.71%. Compound `COc1cc2c(O)c3c(c(-c4ccc5c(c4)OCO5)c2cc1OC)C(=O)OC3` has a progeny production of 4.37 ± 1.7%. Compound `COc1ccc2c(c1)cc(CNC(=O)c1cc3ccccc3o1)n2CC(=O)O` has a progeny production of 3.92 ± 2.4%. Work on `COc1cc(NS(=O)(=O)c2ccc(C)cc2)c2ncccc2c1` yielded a progeny production of 5.38 ± 2.2%. `COc1c(F)c(F)cc2c(=O)c(C(=O)O)cn(C3CC3)c12` showed a progeny production of 6.01 ± 4.3%. Work on `NNC(=O)c1ccncc1` yielded a progeny production of 12.3 ± 5.7%.
